Test results: paper PMC4336329 (PLoS ONE, 2015)
Screen size: about 310,000 compounds; about 14,000 (4.5%) showed an effect of 50% or more. Effects have a minus sign here. For the sample, strong results were picked, then their nearest neighbours and some compounds at random.

target: human ether-à-go-go-related gene (hERG) potassium channel (human, UniProt Q12809); assay: primary screen, population patch clamp on CHO cells stably expressing hERG; higher = less effect of the substance
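Note: peak tail current of the secondary pulse compared with the same well before compound.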

Sequence of human ether-à-go-go-related gene (hERG) potassium channel (Q12809 whole entry, looked up): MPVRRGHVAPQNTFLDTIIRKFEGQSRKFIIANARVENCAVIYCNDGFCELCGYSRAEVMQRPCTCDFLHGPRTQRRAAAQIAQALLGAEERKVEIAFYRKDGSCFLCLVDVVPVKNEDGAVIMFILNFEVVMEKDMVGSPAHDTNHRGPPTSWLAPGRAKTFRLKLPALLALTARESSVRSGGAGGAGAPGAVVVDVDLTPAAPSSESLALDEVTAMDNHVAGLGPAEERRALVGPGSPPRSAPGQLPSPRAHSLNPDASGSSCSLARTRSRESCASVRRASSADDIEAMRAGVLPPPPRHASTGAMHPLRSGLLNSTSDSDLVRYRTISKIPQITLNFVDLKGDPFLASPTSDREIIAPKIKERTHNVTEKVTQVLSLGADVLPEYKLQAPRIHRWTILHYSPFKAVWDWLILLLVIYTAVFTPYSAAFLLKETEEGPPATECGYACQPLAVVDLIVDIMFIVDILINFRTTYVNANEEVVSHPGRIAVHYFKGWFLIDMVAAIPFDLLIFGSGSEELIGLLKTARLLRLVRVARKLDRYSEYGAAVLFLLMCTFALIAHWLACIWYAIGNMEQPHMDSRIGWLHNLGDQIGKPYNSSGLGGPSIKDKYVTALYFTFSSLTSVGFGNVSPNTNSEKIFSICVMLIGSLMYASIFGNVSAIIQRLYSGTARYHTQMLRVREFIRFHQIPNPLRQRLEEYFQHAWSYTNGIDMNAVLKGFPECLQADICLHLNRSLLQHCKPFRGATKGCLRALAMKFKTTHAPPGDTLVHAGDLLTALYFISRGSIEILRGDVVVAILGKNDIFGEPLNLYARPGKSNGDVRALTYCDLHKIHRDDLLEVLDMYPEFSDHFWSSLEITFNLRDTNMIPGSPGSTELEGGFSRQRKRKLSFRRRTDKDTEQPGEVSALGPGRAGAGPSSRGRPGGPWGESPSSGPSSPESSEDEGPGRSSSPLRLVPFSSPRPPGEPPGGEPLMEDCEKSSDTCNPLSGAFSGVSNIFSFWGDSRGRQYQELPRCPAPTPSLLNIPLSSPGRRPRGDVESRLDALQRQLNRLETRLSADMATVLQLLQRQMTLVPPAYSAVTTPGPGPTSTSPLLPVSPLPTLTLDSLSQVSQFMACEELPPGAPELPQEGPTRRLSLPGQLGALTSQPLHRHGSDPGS

Row | SMILES | hERG current change (%, negative = inhibition) at 10uM [%]
1 | Cc1ccc(CN2CCN(Cc3cn(C)nc3-c3ccccc3)CC2CCO)o1 (centres unmarked) | 1.84
2 | O=C(NCc1ccccc1)C(C(=O)c1ccc(F)cc1)n1ccccc1=O (centres unmarked) | -0.0984
3 | O=C(/C=C/c1ccc(F)cc1)NC(=S)Nc1ccccc1 | 4.35
4 | O=c1c2ccccc2nc(-c2ccccc2)n1-c1ccccc1O | 16.1
5 | COc1ccccc1C(=O)N1CCN(c2nc3cc(C)c(C)cc3cc2C#N)CC1 | -2.28
6 | O=C(NCc1ccccc1)c1ccc(N2CCC3(CC2)CC(c2ccc(Cl)cc2)=NO3)c([N+](=O)[O-])c1 | 11.6
7 | COc1ccccc1/C=N/NC(=O)c1ccc(CN2C(=O)c3cccc4cccc2c34)cc1 | 2.35
8 | COc1cccc(C(=O)N2CCN(Cc3ccccc3[N+](=O)[O-])CC2)c1 | -14.5
9 | Cc1ccc(S(=O)(=O)/C(C#N)=C/c2c(N3CCC(C(N)=O)CC3)nc3c(C)cccn3c2=O)cc1 | -71.4
10 | CCOP(=O)(c1ccccc1)c1nc(-c2ccccc2Cl)oc1N1CCCCC1 (centres unmarked) | -11.4
11 | O=C(NC1CCCC1)C(=O)N(Cc1cccnc1)C(C(=O)NCC1CCCO1)c1ccco1 (centres unmarked) | 38.2
12 | O=C1Nc2ccc(Br)cc2C1(O)c1ccc(F)cc1 (centres unmarked) | 7
13 | OCCC1CN(Cc2cnn(-c3ccc(F)cc3)c2)CCN1Cc1ccsc1 (centres unmarked) | -65.7
14 | CCOC(=O)c1cnn(-c2ccc(C)cc2)c1N | -1.1
15 | O=C(N/C(=C\c1ccc([N+](=O)[O-])cc1)C(=O)N1CCCCC1)c1ccco1 | -70.3
16 | Cc1noc(C)c1CC(=O)N1CCCC(C(=O)c2ccc(C(C)(C)C)cc2)C1 (centres unmarked) | -18.8
17 | Cc1ccc(C)c(S(=O)(=O)N2CCCOC2CNC(=O)C(=O)NCCCN2CCOCC2)c1 (centres unmarked) | 0.752
18 | Cc1ccc(NC(=O)CSc2nc3ccccc3c(=O)n2CCCC(=O)N2CCCC2)cc1 | -44.5
19 | CCOC(=O)Cc1csc(NC(=O)c2sc3nc4cc(C)ccc4cc3c2N)n1 | -6.55
20 | O=C(c1ccc(Cl)cc1)N1CCC(O)(CSc2ccc(Cl)cc2)CC1 | -44.4
21 | Cc1cc(Cl)cc(Cl)c1OCCN1CCCC1 | -55

Row | SMILES | hERG current change (%, negative = inhibition) at 10uM [%]
22 | Cc1occc1C(=O)NC1CCCN(Cc2ccc(CC(C)C)cc2)C1 (centres unmarked) | -38
23 | CC(NC(=O)C1CCCN(C(=O)c2ccc(Cl)cc2)C1)c1cccc(C(F)(F)F)c1 (centres unmarked) | -51.2
24 | COc1ccc(CNC(=O)CN2CCN(S(=O)(=O)c3cccs3)CC2)cc1OC | 1.64
25 | COc1cc(CNCc2ccccn2)ccc1OCc1ccc(Cl)cc1.Cl | -56.8
26 | CCN1C(=O)N(CC)C2C1N(C(C)=O)C(=O)N2C(C)=O (centres unmarked) | -6.42
27 | CCCCC1=CC2=CC(=O)C(C)(OC(=O)CC)C(=O)C2=CN1Cc1ccco1 (centres unmarked) | -32
28 | Cc1ccc(C(=O)N/C(=C\c2cccs2)C(=O)NCCCN2CCOCC2)cc1 | -61.4
29 | Cc1ccc(-c2cc(C(F)F)n3ncc(C(=O)N4CCCc5ccccc54)c3n2)cc1 | 3.94
30 | CC(C)NC(=O)C1CCN(C2CCN(C(=O)c3scc4c3CCCC4)CC2)CC1 | -1.4
31 | Cc1cc(Cl)c(OCCOCCN2CCN(C)CC2)c(Br)c1.O=C(O)C(=O)O | -9.48
32 | Cc1ccccc1OCC(O)CN1CCN(c2ccccn2)CC1.Cl (centres unmarked) | -48.8
33 | O=C(c1cc(F)c(F)cc1Cl)N1CCN(c2ncccn2)CC1 | 16.4
34 | Cc1cccc(C)c1N1CCc2cn[nH]c21 | 8.17
35 | C[C@H](O)[C@@]1(O)CC[C@H]2[C@@H]3CC[C@@H]4C[C@H](O)CC[C@]4(C)[C@H]3CC[C@@]21C | -0.0961
36 | CCCc1cc(=O)[nH]c(SCC(=O)Nc2cc(C)on2)n1 | -70.9
37 | CCN(CC(=O)NCc1ccc(F)cc1)C(=O)c1oc2ccccc2c1C | -43.9
38 | CCC(=O)N1CCN(c2ccc(Cl)cc2NC(=O)c2ccc(N3CCCC3)c([N+](=O)[O-])c2)CC1 | -6.9
39 | COc1ccc(C(O)Cn2c(=N)n(CCCN(C)C)c3ccccc32)cc1.Cl (centres unmarked) | -13
40 | CNc1nc(NCc2ccccc2)c2ccccc2n1.Cl | -68.1
41 | Cc1nc2sc3c(=O)[nH]nnc3c2c(C)c1Br | 15.5
